Records with an inconclusive call do not appear. A call without a number means that no potency is given here. Values without a mark were called inactive. Active and inactive are the calls of the source. The call rests on the fitted dose curve; in most records, active means well fitted curve in the direction sought with a large enough effect; inconclusive means small, poorly fitted or top-dose-only effect, or another doubt; inactive means no such curve, though single readings can be large; an effect the other way counts as inactive or inconclusive.

The results in this text go back to PubChem BioAssay (NCATS).

In assay [1] the target is Calcium and integrin-binding protein 1 (Homo sapiens) (UniProt Q99828). The assay can be described thus: Primary qHTS for Identification of Calcium Integrin Binding Protein 1 (CIB1) Competitor (AID 1508620).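 Further: GST tagged CIB1 binding a fluorescein labelled alphaIIb integrin peptide tracer; top concentration of the series differs between compounds.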 The conditions noted are these: CIB1-GST / FITC-alphaIIb peptide fluorescence polarization; series mostly up to 114 µM. Put shortly: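 Fluorescence polarization competition: CIB1-GST (1 uM final) preincubated with compound 15 min at room temperature, then FITC-labeled alphaIIb peptide (100 nM final) added for another 15 min. Polarization read at Ex 480/Em 540.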
In general terms: Quantitative high-throughput screening tests each substance at several concentrations.

The nature of assay [2]: Primary qHTS for inhibitors of nuclear receptor binding SET domain protein 2 (NSD2) in an isogenic RCH-ACV NSD2 p.E1099K mutant (9B) (AID 1645876). Further: nearly all actives have a fitted effect of over 70% in size. Further: potency means the concentration at half of the fitted maximal effect. To be noted: RCH-ACV (leukaemia line) NSD2 E1099K (9B) viability, CellTiter-Glo, 72 h; series mostly up to 44.9 µM.
Assay [3] can be described thus: Primary qHTS for small molecule stabilizers of the endoplasmic reticulum resident proteome: Secreted ER Calcium Modulated Protein (SERCaMP) assay (AID 1508630). To be noted: SH-SY5Y GLuc-SERCaMP (Gaussia luciferase released on ER calcium loss) secretion, thapsigargin, luminescence; series mostly up to 38.4 µM. Put shortly:
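GLuc-SERCaMP-expressing SH-SY5Y cells, pretreated 16 h with compound, are challenged with thapsigargin to empty ER calcium stores; after 4 h, coelenterazine is added directly to the medium and luminescence is imaged.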

The target of a further assay is Papain (Carica papaya) (UniProt P00784). The assay can be described thus: Primary qHTS assay for inhibitors of the protease papain (AID 1645873).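 Further: papain turnover of Z-FR-AMC read as the AMC fluorescence gain over 10 min.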 The conditions noted are these: papain Z-FR-AMC cleavage, AMC fluorescence; series mostly up to 49.8 µM.
Sequence of Papain (Carica papaya) (P00784 whole entry, looked up): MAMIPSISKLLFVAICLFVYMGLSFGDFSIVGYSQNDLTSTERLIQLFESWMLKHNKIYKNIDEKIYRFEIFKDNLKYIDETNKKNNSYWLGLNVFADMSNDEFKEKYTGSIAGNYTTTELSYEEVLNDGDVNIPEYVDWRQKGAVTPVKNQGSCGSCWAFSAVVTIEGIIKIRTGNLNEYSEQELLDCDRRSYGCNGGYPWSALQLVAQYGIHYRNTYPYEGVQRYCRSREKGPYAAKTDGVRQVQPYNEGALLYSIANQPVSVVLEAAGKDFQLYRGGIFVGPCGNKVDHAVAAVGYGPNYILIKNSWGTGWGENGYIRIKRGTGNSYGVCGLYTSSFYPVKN

Sequence of Calcium and integrin-binding protein 1 (Homo sapiens) (Q99828 whole entry, looked up): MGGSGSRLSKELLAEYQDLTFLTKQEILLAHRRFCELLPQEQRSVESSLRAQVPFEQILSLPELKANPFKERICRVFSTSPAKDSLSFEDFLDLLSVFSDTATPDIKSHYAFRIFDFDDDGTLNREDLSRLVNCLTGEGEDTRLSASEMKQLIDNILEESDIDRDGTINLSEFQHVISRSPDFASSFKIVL

`C=CC(C)(O)CC/C=C(\C)C(=O)O[C@H]1[C@H](O)[C@@H](CO)O[C@@H](OC(=O)[C@]23CCC(C)(C)CC2C2=CCC4[C@@]5(C)CC[C@H](O[C@@H]6O[C@H](CO[C@@H]7OC[C@H](O)[C@H](O)[C@H]7O[C@@H]7OC[C@@H](O)[C@H](O)[C@H]7O)[C@@H](O)[C@H](O)[C@H]6O)C(C)(C)C5CC[C@@]4(C)[C@]2(C)CC3)[C@@H]1OC1OC(C)C(O[C@@H]2OC[C@@H](O)[C@H](O[C@@H]3OC[C@@H](O)[C@H](O)[C@H]3O)[C@H]2O)C(O)C1O` (stereo partly drawn): in assay [1], the activity change, negative = inhibition is -11.1% [at 12.4 µM]. Also, the activity change, negative = viability loss in assay [2] was -17.9% [at 9.23 µM]. In the case of `COC1CC(OC2CCC3(C=O)C(CCC4C3CCC3(C)C(C5=CC(=O)OC5)CCC43O)C2)OC(C)C1OC1OC(CO)C(O)C(O)C1O` (stereo not drawn), in assay [1], the Potency result was “inactive”. Further, in assay [2], the Potency was 85.8 nM (active). The like results for `C=CC(C)(C)c1[nH]c2cccc3c2c1C[C@@H]1[C@@H]3[C@@H](OC(C)=O)[C@H](C)CN1C` were, in that order, “inactive” and “inactive”. For `COC(=O)C1(C)CCC(=O)C2(C)c3c(O)cc(C(C)C)cc3C(O)C(OC(C)=O)C12` (stereo not drawn) the same measures were “inactive” and “inactive”. The like results for `COc1cc(C(=O)O[C@H]2[C@@H]3C=CO[C@@H](O[C@@H]4O[C@H](CO)[C@@H](O)[C@H](O)[C@H]4O)[C@@H]3[C@@]3(CO)O[C@@H]23)ccc1O` were, in that order, “inactive” and “inactive”.

On to `CC[C@H]1CN2CC[C@H]1C[C@H]2[C@H](O)c1ccnc2ccc(OC)cc12`, for which the Potency result in assay [1] and in assay [2] was “inactive” each time. For `CO[C@H]1[C@H](O)[C@H](O[C@H]2CC[C@]3(C)C4CC[C@]5(C)[C@H](C6=CC(=O)OC6)CC[C@]5(O)C4CC[C@@H]3C2)O[C@@H](C)[C@@H]1O` (stereo partly drawn), the Potency entry in assay [1] is “inactive”. In addition, the Potency in assay [2] is 22.4 nM (active). For `CC(=O)O[C@H]1C[C@@H](OC(C)=O)C(C)(C)C2C[C@@H](O)[C@]3(C)C(CC[C@@]4(C)[C@H](C5=CC(=O)OC5O)C[C@H]5O[C@]543)[C@]21C` (stereo partly drawn) the same measures were “inactive” and “inactive”. The like results for `CCN1C[C@]2(COC(=O)c3ccccc3N3C(=O)C[C@H](C)C3=O)CC[C@H](OC)[C@@]34[C@@H]5C[C@H]6[C@H](OC)[C@@H]5[C@](O)(C[C@@H]6OC)[C@](O)([C@@H](OC)[C@H]23)[C@@H]14` were, in that order, “inactive” and “inactive”. For `CN1[C@@H]2CC[C@H]1CC(OC(=O)C1C=Nc3ccccc31)C2` (stereo partly drawn) the same measures were “inactive” and “inactive”. With `C=C1[C@@H]2CC[C@@]3(C)[C@H](c4ccoc4)OC(=O)C[C@]13O[C@H]1CC(=O)C(C)(C)[C@H](C(OC(C)=O)C(=O)OC)[C@]12C` (stereo partly drawn), the Potency entry in assay [1] and in assay [2] was “inactive” in each case. `N#C[C@@H](O[C@@H]1O[C@H](CO[C@@H]2O[C@H](CO)[C@@H](O)[C@H](O)[C@H]2O)[C@@H](O)[C@H](O)[C@H]1O)c1ccccc1`: the Potency entry in assay [1] and in assay [2] was “inactive” in each case. As to `CCN1CC2(COC)C3[C@@H](OC)C4C1C3(C1C[C@]3(O)[C@H](OC(=O)c5ccccc5)C1[C@]4(OC(C)=O)[C@@H](O)[C@@H]3OC)[C@H](OC)C[C@H]2O` (stereo partly drawn), the Potency entry in assay [1] and in assay [2] was “inactive” in each case. Regarding `C/C=C(\C)C(=O)OC1C(C)OC(OC2C(C)OC(OC3CCC4(C)C(=CCC5C4CCC4(C)C(C(C)OC6OC(COC7OC(CO)C(O)C(O)C7O)C(O)C(O)C6O)CCC54O)C3)CC2OC)C(O)C1OC` (stereo not drawn), the Potency result in assay [1] is “inactive”. The activity change, negative = viability loss in assay [2] is -3.12% [at 9.23 µM]. As to `C[C@]12CC[C@H]3[C@@H]([C@H](O)CC4=CC(=O)CC[C@@]43C)[C@@H]1CC[C@@H]2O`, the Potency entry in assay [1] and in assay [2] was “inactive” throughout. With `CC1=C2C(=O)C3[C@@H](CC=C4C[C@@H](O)CC[C@@]43C)[C@@H]2CC[C@]12O[C@@H]1C[C@H](C)CN[C@H]1[C@H]2C` (stereo partly drawn), the Potency result in assay [1] and in assay [2] was “inactive” in each case. On to `CC(=O)OC12C(O)C(C)C3(O)C4C=C(C)C(=O)C4CC(CO)=CC3C1C2(C)C` (stereo not drawn), for which the Potency result in assay [1] and in assay [2] was “inactive” each time. For `CCCN1CCO[C@H]2c3cc(O)ccc3OC[C@@H]21`, the Potency result in assay [1] and in assay [2] was “inactive” each time. As for `Ic1ccccc1CNC1C2CCN(CC2)C1C(c1ccccc1)c1ccccc1` (stereo not drawn), the outcome in assay [3] was inactive. Moreover, the Potency entry with Papain (Carica papaya) was “inactive”. For `C[C@@]12C[C@@H](c3ccoc3)OC(=O)C1CC[C@]1(C)[C@H]2[C@H]2C=C[C@]1(O)C(=O)O2` (stereo partly drawn), the Potency entry in assay [1] and in assay [2] was “inactive” throughout. For the compound `C[C@H]1C(=O)O[C@H]2[C@H](O)[C@]34C5OC(=O)[C@]3(O[C@@H]3OC(=O)[C@H](O)C34[C@H](C(C)(C)C)[C@H]5O)C12O` (stereo partly drawn), the Potency entry in assay [1] and in assay [2] was “inactive” each time. Turning to `CC1(C)S[C@@H]2[C@H](N)C(=O)N2[C@H]1C(=O)O`, the outcome in assay [3] was inactive.
